Screens: PubChem BioAssay, National Center for Advancing Translational Sciences (NCATS)
S16 F2sN tox: cytotoxicity in S16 Pmp22-F2sN Schwann cells; S16 Pmp22-F2sN Schwann cells viability, CellTiter-Glo, 24 h; Potency, µM (highest dose often 57.5 µM), for the others: at the top dose activity change, negative = cytotoxicity, usual class: cytotoxic; 43,000 compounds, 0.48% hits; AID 1508642; note: nearly all actives have a fitted effect of over 65% in size
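Luminescence from CellTiter-Glo, read by CCD camera after a 15 min room-temperature incubation, served as the viability signal. Reporter Schwann cells (S16 Pmp22-F2sN) had been treated with pin-transferred compounds for 24 h at 37C.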
pS6 MEF inh: inhibitors of mTORC1 signaling in Tsc2-/- p53-/- MEF cells; Tsc2-/- p53-/- MEF, phospho-rpS6 immunofluorescence/PI, 24 h; Potency, µM (titrated, usually from 38.3 µM), for inactives: top-dose activity change, negative = inhibition, hits mostly inhibitors; 44,000 compounds, 0.78% hits;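 note: plate controls were DMSO for no effect and rapamycin for full effect; nearly all actives have a fitted effect of over 50% in size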
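Plate MEFs (Tsc2-/-, p53-/-, empty vector) in DMEM/10% FBS; after 24 h add compound, incubate 24 h at 37 degree Celsius; fix in PFA/TX-100, block, stain phospho-rpS6 and 10 uM PI; scan at 488 nm; report % positive cells.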
p53null 39C tox: p53 null cell cytotoxicity, nonpermissive temperature. H1299 p53-null (neo) cells, 39C, ATPlite viability, 24 h. Potency, µM (titrated, usually from 46.1 µM), for the others: at the top dose activity, negative = cell killing, actives largely listed as cytotoxic. 55,000 compounds, 0.97% hits. AID 904;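 note: 0% = DMSO only and -100% = full killing by 100 µM tamoxifen; nearly all actives have a fitted effect of over 50% in size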
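Concentration-response (up to 46 uM) was run for 24 h at the nonpermissive 39C on H1299-p53A138V or H1299-neo cells. ATP content was measured with ATPlite luminescence. AC50 values were Hill-modeled after normalizing between DMSO and 100 uM tamoxifen killing.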
p53null 32C kill: selectivity test: cytotoxicity in p53 null cells, permissive temperature; H1299-neo p53 null cells, ATP luminescence, 24 h, 32C; Potency, µM (top dose mostly 46.1 µM), without a hit: at the top dose activity change, negative = cytotoxicity, hits mostly cytotoxic; 55,000 compounds, 0.62% hits;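 note: 0% = DMSO only and -100% = full killing by 100 µM tamoxifen; nearly all actives have a fitted effect of over 55% in size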
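Luminescent ATP readout gave cell viability of p53-null H1299-neo cells after a 24 h compound exposure at the permissive 32C. Titrations ran up to 46 uM, and AC50s were fitted with the standard Hill equation.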
PMP22 txn: modulators of PMP22 gene transcription in S16 Schwann cells. S16 Pmp22-F2sN Schwann cells (luciferase reporters placed in the Pmp22 gene), FLuc/NLuc coincidence luminescence, 24 h. Potency, µM (doses to about 57.5 µM), inactives show at the highest dose activity change, negative = inhibition, actives largely listed as inhibitors. 43,000 compounds, 2% hits. AID 1508649; active = clear falling dose curves in both reporters; inconclusive = both reporters move, but less clearly or upward; inactive = either reporter flat; the % is the NLuc reporter signal
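Reporter cells (S16 Pmp22-F2sN, 500–1,000 per well) exposed to compounds for 24 h, 37C, 5% CO2; lysis with FLuc read after 10 min, then Stop&Glo and NLuc read after 10 min.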
OvCa metastasis: inhibitors of ovarian cancer cell adhesion and invasion in omental model; SKOV3ip1-GFP adhesion/invasion on 3D omental model, fluorescence; Potency, µM (top dose mostly 45.8 µM), inactives show at the top dose activity change, negative = inhibition, most hits filed as inhibitors; 46,000 compounds, 0.1% hits;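 note: plate controls were DMSO wells for no effect and tomatine positive control wells for full effect; nearly all actives have a fitted effect of over 65% in size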
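A 3D layer of primary human omental fibroblasts, mesothelial cells, fibronectin and collagen I, grown 48 hr, received SKOV3ip1-GFP cells in serum-free medium plus compounds at 0.36-46 umol/L. After 2 hr RT and 16 hr 37 C, fixed adherent GFP cells were counted; normalized to DMSO and tomatine.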
* hit, by the source's call; i = inactive; ? = inconclusive; · = not tested or not shown; [ ] = another dose, or the depositor's remark. A selection: hits, their analogues and other compounds. The true share with any hit is near 3.1%. Unless noted, calls come from the whole dose curve; as a rule, active = well fitted curve in the direction sought with a large enough effect; inconclusive = small, poorly fitted or top-dose-only effect, or another doubt; inactive = no such curve, though single readings can be large; an effect the other way counts as inactive or inconclusive. Unless noted, % is set by controls: 0 for no effect and ±100 for the full control effect; potency is the fitted concentration of half-maximal effect.

SMILES	S16 F2sN tox	pS6 MEF inh	p53null 39C tox	p53null 32C kill	PMP22 txn	OvCa metastasis
CC1CCCN(C(=O)CSc2c3c(nc4cc(Cl)ccc24)CCCC3)C1 (stereo unspecified)	4.7%	?	15.8µM*	3.0%	?	-13.0%
COc1ccc(-c2nn(C)c3sc(C(=O)Nc4cccc(F)c4)cc23)cc1OC	14.1µM*	?	2.7%	4.6%	?	-34.6%
Cc1cccc(-n2ncc3c(NC4CCCC4)ncnc32)c1	6.5%	-1.1%	36.0%	12.6µM*	?	?
CSc1oc(-c2ccc(F)cc2)nc1S(=O)(=O)c1ccc(Br)cc1	-14.6%	-0.8%	-6.7%	-3.6%	6.2%	-14.8%
O=C(/C(C=Nc1ccc(F)cc1)=C(/O)c1ccco1)C(F)(F)F	·	·	?	7.94µM*	·	·
COc1ccc(NC(=O)CSc2oc(-c3cccs3)nc2S(=O)(=O)c2ccc(C)cc2)c(OC)c1	7.2%	3.1%	-4.6%	6.6%	59.5%	1.2%
COc1cc(C(=O)NCC(c2ccco2)S(=O)(=O)c2cccs2)cc(OC)c1OC (stereo unspecified)	?	0.9%	7.8%	7.2%	-5.7%	-17.8%
CCCCN(C)CC(O)Cn1cc(/C=C/C(=O)c2ccc(Br)cc2)c2ccccc21 (stereo unspecified)	?	?	12.6µM*	?	?	?
COc1ccc(N2CCN(C(=O)C3CCCN(S(=O)(=O)c4ccc5c(c4)oc(=O)n5C)C3)CC2)cc1 (stereo unspecified)	-4.9%	-1.4%	-11.9%	-5.0%	?	7.7%
Cc1cccc(OCC(=O)Nc2ccc3c(c2)N(C)C(=O)c2ccccc2S3)c1	?	-12.8%	6.2%	13.9%	?	?
COc1ccc(NC(=O)CSc2nnc(-c3ccc(C)cc3)o2)cc1	-3.0%	-4.4%	15.5%	-9.0%	-36.8%	i
CC1CCC(C(=O)N(c2cc(C#CC(C)(C)C)sc2C(=O)O)C2CCC(O)CC2)CC1 (stereo unspecified)	·	·	·	·	·	-3.0%
CC(=O)Nc1ccc(NC(=O)c2nc(SCc3ccccc3C)ncc2Cl)cc1	6.0%	-6.1%	-5.9%	-9.7%	?	-8.6%
COc1ccc(CNC(=O)c2nc(S(=O)(=O)Cc3ccccc3)ncc2Cl)cc1	5.62µM*	20.7µM*	12.6µM*	-4.2%	5.32µM*	3.55µM*
CCN1CCN(c2cc(C)c3cc(NC(=O)c4cc(OC)cc(OC)c4)ccc3n2)CC1	?	13.1µM*	?	?	?	?
CCC1=Nc2cc(C(=O)NCCc3ccc(OC)c(OC)c3)ccc2Sc2ccccc21	-0.5%	0.6%	35.4%	10.1%	?	73.4%
COc1cccc(NC(=O)c2oc3ccccc3c2NC(=O)c2ccc(OC(C)C)cc2)c1	-13.8%	-5.1%	12.6µM*	15.8µM*	9.2%	-14.2%
Cc1nn(Cc2ccc(Cl)cc2Cl)c(C)c1NC(=O)C1C2CCC(O2)C1C(=O)O (stereo unspecified)	·	·	-0.3%	-6.1%	·	·
CC[C@H]1OC(=O)[C@H](C)[C@@H](O[C@H]2C[C@@](C)(OC)[C@@H](O)[C@H](C)O2)[C@H](C)[C@@H](O[C@@H]2O[C@H](C)C[C@H](N(C)C)[C@@H]2O)[C@](C)(O)C[C@@H](C)CN(C)[C@H](C)[C@@H](O)[C@]1(C)O	·	·	·	·	·	0.4%
Cc1ccc(-c2cc(-c3ccccc3C)[nH]n2)c(O)c1	·	·	-95.8%	12.6µM*	·	·
CCN1CCN(CCCNC(=O)c2cc3c(s2)-c2c(C)cccc2OC3)CC1	25.1µM*	?	?	-6.6%	?	-5.2%
COc1ccc2nc(NC(=O)c3nc(SCc4ccccc4F)ncc3Cl)sc2c1	11.1%	2.3%	13.4%	-5.8%	-0.5%	2.5%
CCN(c1ccccc1)S(=O)(=O)c1ccc(NC(=O)c2nc(S(C)(=O)=O)ncc2Cl)cc1	4.47µM*	3.29µM*	?	?	1.68µM*	?
Cc1nn(CC(=O)NC2CCC(C)CC2)c(=O)c2c1sc1ccccc12 (stereo unspecified)	4.1%	3.8%	-22.9%	2.0%	?	8.6%
CC(C)Oc1ccc(C(=O)N[C@H](CNC(=O)CN(C)C)Cc2ccc(-c3cn4cccc([C@H](C)O)c4n3)cc2)cc1Cl	·	·	·	·	·	-12.8%
SMILES	S16 F2sN tox	pS6 MEF inh	p53null 39C tox	p53null 32C kill	PMP22 txn	OvCa metastasis
O=C(NCc1ccco1)c1ccc(Cn2c(SCc3ccc(F)cc3)nc3cccnc32)cc1	-17.7%	-15.1%	12.6µM*	?	-29.8%	-3.2%
COc1ccc2nc(NC(=O)c3nc(S(=O)(=O)Cc4ccccc4F)ncc3Cl)sc2c1	3.55µM*	14.7µM*	-18.2%	-28.1%	4.8µM*	7.08µM*
O=C(CCS(=O)(=O)c1cc(Br)cc2c1N(C(=O)C1CC1)CC2)N1CCN(c2ccc(F)cc2)CC1	-25.0%	-12.0%	-8.5%	8.0%	?	16.3%
Cc1cc(C)c2c(N)c(C(=O)Nc3ncc(C)s3)sc2n1	·	·	1µM*	0.891µM*	·	·
CCN(CC)CCOC(=O)c1ccc(NC(=O)c2nn(-c3ccc(C)cc3)c(=O)c3c2c2ccccc2n3C)cc1	4.47µM*	0.927µM*	3.98µM*	6.31µM*	5.15µM*	?
CC(C)NC(=O)C1CCN(C(=O)c2cc3sccc3n2Cc2ccc(Cl)cc2)CC1	?	0.6%	-6.6%	14.5%	9.46µM*	-2.7%
O=C(Nc1ccccc1F)c1ccc2c(Cl)c3c(nc2c1)CCC3	-0.2%	-0.2%	1.58µM*	1.26µM*	?	-16.1%
CCOc1ccc(NC(=O)Cn2c(=O)cc(C)c3c(C)nn(C)c32)cc1	?	?	2.6%	-5.2%	-14.2%	-4.6%
CCN1CCOC(=O)C1CC(=O)Nc1cc(C)cc(C)c1 (stereo unspecified)	?	10.4µM*	·	·	?	-0.3%
CCOCc1cc(CN2CCN(c3cccc(Cl)c3)CC2)c(O)c2ncccc12	?	11.7µM*	?	?	5.75µM*	-9.2%
C[N+]1(C)[C@@H]2C[C@@H](OC(=O)C(O)(c3cccs3)c3cccs3)C[C@H]1[C@@H]1O[C@@H]12	·	·	·	·	·	5.7%
Cc1ccc(S(=O)(=O)Nc2nc3ccccc3nc2Nc2ccc3nsnc3c2)cc1	·	·	·	·	·	-10.3%[23.2 µM]
CCCN(CCC)CCCNC(=O)C1CCN(c2nc3ccc(CC)cc3s2)CC1	28.2µM*	16.5µM*	?	?	?	?
O=C(Nc1cccc(C(F)(F)F)c1)Nc1ccc2snnc2c1	?	-21.1%	?	36.5%	9.46µM*	i
O=C1CCCC(=O)C1C(=O)c1ccc(C(F)(F)F)cc1[N+](=O)[O-]	·	·	·	·	·	4.4%
CSc1cccc(Nc2cc(C(=O)NCCc3ccc(Cl)cc3)c3ccccc3n2)c1	-25.1%	-7.7%	?	-8.4%	?	i
